CF NFkB inh = blocks PAF-induced NF-kB reporter in cystic fibrosis cells. inhibition, % at 5 µM. AID 588850. KKLEB NF-kB-GFP reporter, GFP fluorescence overnight. 360,000 tested, 0.86% active;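 active means at least 50% inhibition at 5 µM, scaled per plate between neutral and stimulator controls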;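 further: PAF is a Pseudomonas aeruginosa culture filtrate used as stimulus; plate controls were PAF-stimulated DMSO wells for no effect and unstimulated DMSO wells for full effect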
LGR2 antag = inhibitors of bursicon-induced Drosophila LGR2 receptor cAMP signaling | inhibition, % at 9.99 µM | 380,000 tested, 0.35% active | HEK293 LGR2, CRE-luciferase, bursicon-stimulated, 4 h;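 active means drop in luminescence signal, shown as inhibition above about 50% in the replicate tests, limit read from the data, passing the limit was not always enough; inconclusive means probably only some replicates passing the limit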;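 further: agonist challenge used bursicon conditioned medium at about half maximal strength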
Peg3 prom inh = reduces Peg3 promoter-driven luciferase expression in HeLa; HeLa PEG-Prom luciferase reporter, luminescence, overnight; inhibition, % at 20 µM; 360,000 tested, 1.7% active; AID 588405;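 active means inhibition of at least 50% at 20 µM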
Mdm2-MdmX inh = human Mdm2/MdmX binding inhibition | 330,000 tested, 3% active | AID 485346 | inhibition, % at 8 µM | SaOS-2 split-luciferase Mdm2/MdmX complementation, luminescence;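 active means inhibition of at least 50% at 8 µM in the primary screen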
Target sequence (O15151 whole entry, looked up): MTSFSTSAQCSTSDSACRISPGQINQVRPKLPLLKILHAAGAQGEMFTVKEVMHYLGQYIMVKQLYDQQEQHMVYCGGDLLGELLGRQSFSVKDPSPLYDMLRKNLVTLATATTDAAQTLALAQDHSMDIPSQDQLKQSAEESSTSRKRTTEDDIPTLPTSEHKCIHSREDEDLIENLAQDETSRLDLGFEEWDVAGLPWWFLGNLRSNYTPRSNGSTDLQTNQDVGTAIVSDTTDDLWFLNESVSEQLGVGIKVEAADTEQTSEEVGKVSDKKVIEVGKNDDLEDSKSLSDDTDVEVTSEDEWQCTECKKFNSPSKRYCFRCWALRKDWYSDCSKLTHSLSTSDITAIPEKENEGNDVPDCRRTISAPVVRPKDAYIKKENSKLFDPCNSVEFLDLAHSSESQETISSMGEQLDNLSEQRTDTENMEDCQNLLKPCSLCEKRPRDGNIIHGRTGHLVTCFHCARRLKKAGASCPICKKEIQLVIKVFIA
Target sequence (Q00987 whole entry, looked up): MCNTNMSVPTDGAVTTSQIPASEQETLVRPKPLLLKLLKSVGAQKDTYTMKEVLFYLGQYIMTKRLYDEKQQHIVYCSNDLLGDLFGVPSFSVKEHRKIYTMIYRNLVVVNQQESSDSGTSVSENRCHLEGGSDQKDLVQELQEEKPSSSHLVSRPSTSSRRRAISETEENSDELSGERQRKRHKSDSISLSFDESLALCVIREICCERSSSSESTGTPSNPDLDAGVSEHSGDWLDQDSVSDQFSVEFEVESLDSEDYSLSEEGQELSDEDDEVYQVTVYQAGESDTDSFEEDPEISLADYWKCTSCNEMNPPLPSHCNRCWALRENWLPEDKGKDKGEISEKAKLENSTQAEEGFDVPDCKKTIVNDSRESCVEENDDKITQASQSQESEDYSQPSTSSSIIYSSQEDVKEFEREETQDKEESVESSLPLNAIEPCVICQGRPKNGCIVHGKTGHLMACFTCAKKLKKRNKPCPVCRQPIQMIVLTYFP
HSP90 refold inh = blocks HSP90-mediated luciferase refolding in reticulocyte lysate; Rabbit reticulocyte lysate, luciferase refolding luminescence, 3 h; inhibition, % at 5.6 µM; 290,000 tested, 0.91% active;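 active means inhibition above the screen-wide mean plus 3 SD, computed separately per campaign, cut at about 16% in these data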;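 further: 0% = DMSO wells and 100% = 60 µM geldanamycin wells; inhibitors lower the luminescence because luciferase stays unfolded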
KKLEB tox = CF airway cell cytotoxicity counter-screen; KKLEB CF airway cells viability, ATPlite luminescence, overnight; active compounds read low; cells stimulated with P. aeruginosa culture filtrate; activity change (cytotoxicity), % at 5 µM; 360,000 tested, 0.36% active;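 active means corrected activity change at or below -50% at 5 µM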
Mdm2-MdmX conf = confirmation of human Mdm2/MdmX interaction inhibitors. shares compounds with Mdm2-MdmX inh. Mdm2-MdmX binding, luminescent assay. inhibition, % at 8 µM. 10,000 tested, 55% active; in the data active means inhibition above about 40%
FLuc counter = inhibits full-length luciferase, flagging false Mdm2/MdmX hits; SaOS-2 full-length luciferase counterscreen, luminescence; shares compounds with Mdm2-MdmX inh; AID 504607; 6,200 tested, 77% active; inhibition, % at 8 µM;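 active means mean inhibition at 8 µM reaching about 37%, which flags the compound as non-specific, limit read from the data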;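 further: p53-null SaOS-2 cells with luciferase driven by a doxycycline-inducible promoter; compound on cells about two nights before reading with doxycycline added after day one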
* hit, by the source's call; ? = inconclusive; . = not tested or not shown. Rows were chosen to be rich in hits. Some 3.6% of all compounds tested hit in one or more screens of this group.

SMILES	CF NFkB inh	LGR2 antag	Peg3 prom inh	Mdm2-MdmX inh	HSP90 refold inh	KKLEB tox	Mdm2-MdmX conf	others
CCN(CC)c1ccc(C(=O)NNC(=O)CCl)cc1	-6	12	9	4	6	-4	.
COCC(=O)N1[C@@H]2c3ccc(C4=CCCCC4)c(=O)n3C[C@@H]2[C@@H](CO)[C@@H]1C(=O)N1CCCCC1	.	12	.	.	.	.	.
O=C(/C=C/c1ccccc1)/C=C/c1ccccc1	-80	-44	110*	95*	-2	-17	22
O=C(CNC(=O)c1ccccc1O)N/N=C/c1cc(Br)ccc1OC(=O)/C=C/c1ccco1	.	-15	.	51*	3	.	70*	FLuc counter=41*
COc1ccc(C)cc1Nc1nc(N)c2cc(OC)c(OC)cc2n1	-19	.	84*	51*	-1	-6	15
CNc1nc(Nc2ccc(Br)cc2)nc(N)c1[N+](=O)[O-]	-5	-20	23	67*	0	1	-20
c1ccc(CNc2nc(N3CCN(Cc4ccccc4)CC3)nc3ccccc23)cc1	23	22	65*	81*	4	-25	25
CC/C(=C(\c1ccccc1)c1ccc(OCCN(C)C)cc1)c1ccccc1	26	26	71*	58*	.	-24	22
Cc1ccc(S(=O)(=O)CCc2nc3ccccc3n2CCC#N)cc1	16	.	-4	62*	-1	4	37	FLuc counter=32
O=C(Cc1cccnc1)N[C@H]1CC[C@@H](CCNS(=O)(=O)c2ccccc2Cl)O[C@@H]1CO	.	-7	.	.	.	.	.
O=C(N/N=C/c1ccc([N+](=O)[O-])o1)c1cc2ccccc2o1	-9	5	19	15	5	8	.
NS(=O)(=O)c1ccc(N2N=C(c3ccc(Br)cc3)CC2c2ccc(F)cc2)cc1 (stereo unspecified)	2	.	22	72*	0	-1	39	FLuc counter=75*
O=C1c2ccccc2NC(c2ccc(Cl)cc2Cl)N1Cc1ccccc1 (stereo unspecified)	2	.	28	4	7	-9	.
C[C@H](CO)N1C[C@H](C)[C@@H](CN(C)Cc2ccc3c(c2)OCO3)OCCCC[C@H](C)Oc2ccc(NC(=O)c3ccncc3)cc2C1=O	.	-14	.	.	.	.	.
O=C(Nc1ccc(F)cc1)Nc1cnccn1	-10	-2	-9	-5	1	2	.
C[C@H]1CN([C@@H](C)CO)S(=O)(=O)c2ccc(C3=CCCCC3)cc2O[C@@H]1CN(C)C(=O)C1CC1	.	11	.	.	.	.	.
CN(C)CCCN(C(=O)c1ccc(C(=O)c2ccccc2)cc1)c1nc2c(F)cccc2s1	14	4	3	40	-1	2	.
O=C(/C=C/c1ccco1)NC(=S)Nc1ccc(N2CCCC2)cc1	6	0	-6	61*	-3	-2	62*	FLuc counter=52*
C[C@@H]1CCCCO[C@@H](CN(C)S(=O)(=O)c2cn(C)cn2)[C@@H](C)CN([C@H](C)CO)C(=O)c2cc(NS(C)(=O)=O)ccc2O1	.	7	.	.	.	.	.
CN1CCN(Cc2cc(=O)oc3cc4c(cc23)CCC4)CC1	-13	.	6	8	3	4	.
CN(C)c1ccccc1C(=O)c1ccccc1N(C)C	1	.	-150	-6	-3	-5	.
CCN1C(=O)c2cccc3c(S(=O)(=O)Nc4ncccc4C)ccc1c23	-63	-23	13	51*	1	4	18
O=[N+]([O-])c1cc(CN2CCN(c3ccccc3)CC2)c(O)c2ncccc12	6	31	59*	75*	4	9	79*	FLuc counter=42*
COc1ccccc1C1CCN(Cc2ccc(Cl)c(Cl)c2)CC1	-6	-18	5	4	3	-8	.
Cn1c(/C=C/c2ccc(Cl)cc2Cl)c([N+](=O)[O-])c(=O)n(C)c1=O	32	56*	103*	100*	8	22	76*	FLuc counter=11
SMILES	CF NFkB inh	LGR2 antag	Peg3 prom inh	Mdm2-MdmX inh	HSP90 refold inh	KKLEB tox	Mdm2-MdmX conf	others
C[C@@H]1CN([C@@H](C)CO)C(=O)c2cc(NC(=O)Cn3cnnn3)ccc2O[C@@H]1CN(C)Cc1ccc(Oc2ccccc2)cc1	.	-17	.	.	.	.	.
Cc1[nH]c(=O)[nH]c(=O)c1CSc1nnc(CCCCCNC(=O)OC(C)(C)C)o1	5	1	19	-6	0	-6	.
C[C@@H]1CN([C@@H](C)CO)C(=O)c2cc(C#CC3CC3)cnc2O[C@H]1CN(C)C(=O)c1ccc(F)cc1	.	4	.	.	.	.	.
C[C@H](CO)N1C[C@H](C)[C@@H](CN(C)C(=O)Cc2cccnc2)Oc2ncc(/C=C/c3ccccc3)cc2C1=O	.	3	.	.	.	.	.
Cc1ccc2nc(NC(=O)c3ccc(-c4nc5ccccc5s4)s3)sc2c1	43	-16	-60	98*	-3	-46	46*	FLuc counter=84*
CCN(CC)C(=O)[C@H]1CC(CC(=O)NC/C=C(\C)CCC=C(C)C)C(=O)N2CCc3c([nH]c4ccc(OC)cc34)[C@]12C (stereo partly specified)	28	9	1	87*	.	-5	45*	FLuc counter=59*
COc1ccc(C(=O)c2c(C(F)(F)F)oc3c2C(=O)c2ccccc2C3=O)cc1OC	88*	.	89*	86*	1	-65*	71*	FLuc counter=6
COc1ccccc1-c1csc(NC(=O)c2cc(-c3cccs3)nc3ccccc23)n1	16	8	9	14	3	2	.
CC(C)Cn1c2c(c(=O)[nH]c1=O)C(C(F)(F)F)(C(F)(F)F)N=C(CCC1CCCCC1)N2	8	12	30	52*	2	-18	71*	FLuc counter=52*
CCOC(=O)c1sc(NC(=O)c2ccc(OC(C)=O)cc2)nc1C	9	.	-122	-4	6	-10	.
COc1ccc(-n2c(/C=C3\C(=O)N(C)c4ccccc43)nc3ccccc3c2=O)cc1	7	29	21	61*	2	-5	23
